# An excerpt weighted towards active compounds, which were near 19% of everything screened.
# TDP1 cell noCPT: qHTS for Inhibitors of human tyrosyl-DNA phosphodiesterase 1 (TDP1): qHTS in cells in absence of CPT; DT40 Tdp1-/- hTDP1 cells, no CPT, ATP luminescence, 48 h; Potency, µM (doses to about 46.2 µM), inactives show at the top dose activity change, negative = growth inhibition, most hits filed as inhibitors; actives 15% (n = 420,000); AID 686978, 2013; note: potency is the fitted concentration of half-maximal effect; nearly all actives have a fitted effect of over 55% in size
#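 Cells were dispensed at 400 per well, compounds added by pin tool, plates incubated ≥48 hr at 37 °C, then CellTiter-Glo added for 30 min at room temperature before luminescence reading. Line: DT40 Tdp1-/- complemented with hTDP1; camptothecin omitted.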
# HT1080 IDH1KD tx: qHTS for induction of synthetic lethality in tumor cells producing 2HG: qHTS for the HT-1080-IDH1KD cell line; actives 2% (n = 360,000); Potency, µM (highest dose often 46.1 µM), inactives show top-dose activity, negative = toxicity, most hits filed as cytotoxic; HT-1080 IDH1 knockdown viability, ATP luminescence, 48 h;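 note: potency is the fitted concentration of half-maximal effect; 0% = DMSO wells and -100% = cell-free medium wells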
#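 After a 2 h attachment period, IDH1KD HT-1080 cells took pin-transferred compound for 48 h at 37 °C; ATP-based luminescence after 10 min room-temperature reagent incubation reported viability.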
# IL1B secr inh: qHTS for Inhibitors of Inflammasome Signaling: IL-1-beta AlphaLISA Primary Screen; THP-1 LPS/ATP IL-1B secretion, AlphaLISA, 16 h; hits give low values; activity change, % at 57.5 µM; actives 4.7% (n = 360,000); in the data active = activity change below about -50%; inconclusive = mostly about -30% to -49%
#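 THP-1 cells pretreated 1 hr with compounds (up to 57.5 uM final), then stimulated with LPS (250 ng/mL final) plus ATP (1.25 mM final); secreted IL-1B measured by AlphaLISA after 16 hr, decreased signal indicating inhibition.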
# DT40 TDP1 CPT: qHTS for Inhibitors of human tyrosyl-DNA phosphodiesterase 1 (TDP1): qHTS in cells in presence of CPT. Potency, µM (highest dose often 46.2 µM), without a hit: top-dose activity change, negative = growth inhibition, actives largely listed as inhibitors. actives 12% (n = 420,000). chicken DT40 Tdp1-/-;hTDP1 cells + 20 nM CPT, ATP luminescence, 48 h; note: potency is the fitted concentration of half-maximal effect; nearly all actives have a fitted effect of over 55% in size
#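 Cell growth measured by CellTiter-Glo luminescence after a minimum 48 h, 37 C compound exposure with 20 nM CPT in Tdp1-knockout DT40 cells stably expressing hTDP1, seeded 400/well; qHTS titration format.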
# HT1080-NT tox: qHTS for induction of synthetic lethality in tumor cells producing 2HG: qHTS for the HT-1080-NT fibrosarcoma cell line | HT-1080-NT fibrosarcoma viability, CellTiter-Glo ATP luminescence, 48 h | actives 1.6% (n = 360,000) | AID 686970, 2013 | Potency, µM (highest dose often 46.1 µM), for the others: at the top dose activity, negative = less viability, most hits filed as cytotoxic;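 note: NT is the 2HG producing partner of a matched IDH1 knockdown line; potency is the fitted concentration of half-maximal effect; 0% = DMSO-treated cells and -100% = media-only wells without cells; nearly all actives have a fitted effect of over 55% in size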
#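 Viability by CellTiter-Glo luminescence after 48 h compound exposure at 37C of HT-1080-NT cells (750/well, RPMI, 5% FBS). % activity scaled between DMSO wells and medium-only wells, then curve-fitted and categorized by curve class.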
# * = called active by the depositor; ? = inconclusive; . = not tested or not shown. Unless noted, calls come from the whole dose curve; as a rule, active = well fitted curve in the direction sought with a large enough effect; inconclusive = small, poorly fitted or top-dose-only effect, or another doubt; inactive = no such curve, though single readings can be large; an effect the other way counts as inactive or inconclusive. Unless noted, % is set by controls: 0 for no effect and ±100 for the full control effect.
SMILES,TDP1 cell noCPT,HT1080 IDH1KD tx,IL1B secr inh,DT40 TDP1 CPT,HT1080-NT tox
COc1cccc(-n2c(SCC(=O)Nc3cccc(Cl)c3)nc3c(oc4ccccc43)c2=O)c1,-5%,.,.,?,.
COCCNC(=O)CN1C(=O)CCn2nc(-c3cn(C)c4ccccc34)cc21,39%,.,.,-24%,.
Cc1ccc(SCc2nc(-c3ccc(C(=O)NCC(C)c4ccccc4)cc3)oc2C)cc1 (configuration not stated),6.5µM*,.,.,8.2µM*,.
Oc1ccccc1NCC(O)Cn1ccc2ccccc21 (configuration not stated),21µM*,?,?,16µM*,?
O=C1NCCOC(=O)[C@H](Cc2ccc(F)cc2)C/C=C\C[C@@H]1CC(=O)N(CCO)Cc1ccccc1,12µM*,12%,5,13µM*,3%
Cc1noc(C)c1COc1ccccc1C(=O)NCCc1ccc(Cl)cc1,?,5%,-69*,?,10%
CN(c1nc2ccccc2nc1Cl)S(=O)(=O)c1ccccc1,23µM*,4%,-6,?,-3%
CCOc1ccc(N2CC(C(=O)Nc3cc(Cl)ccc3-n3cncn3)CC2=O)cc1 (configuration not stated),-5%,-1%,-4,-4%,-3%
Cc1c(CCC(=O)O)c(=O)oc2c(C)c(OCc3cc4c(cc3Cl)OCO4)ccc12,-4%,5%,-13,0%,-1%
CCCCCCCCN1C(=O)[C@H](CC(=O)NCc2cccc(C(F)(F)F)c2)C[C@@]2(C(=O)OC)CCCCC=C12,?,?,-55*,21µM*,?
CCC(=O)N1c2ccc(S(=O)(=O)CCC(=O)NC3CCCC3)cc2CC1C (configuration not stated),-3%,3%,19,-27%,5%
C[C@@H]1C[C@H]2[C@@H]3CCC4=CC(=O)C=C[C@]4(C)[C@@]3(F)[C@@H](O)C[C@]2(C)[C@@]1(O)C(=O)COP(=O)(O)O,3%,25%,-19,3%,-1%
O=[S@]1Oc2ccccc2-c2ccccc21,13µM*,-12%,?,?,2%
CC(C)N(Cc1nc(-c2ccc(Cl)cc2)no1)C(=O)c1ccco1,23µM*,.,.,?,.
Cc1ccc2[nH]c(C(=O)N3CCOCC3)cc2c1,8%,1%,-2,7%,0%
Cc1cc(C)n(-c2ccc(C(=O)Nc3ccc(C)c(S(=O)(=O)N4CCOCC4)c3)cc2)n1,16µM*,?,-88*,?,?
COc1cn(CC(=O)Nc2cc(C)ccc2C)c(CN2CCCCC2)cc1=O,-6%,.,.,0%,.
O=C(NCCc1csc(-c2ccccc2)n1)c1cccs1,9.2µM*,-2%,?,23µM*,3%
NC(=O)[C@H]1O[C@@H](O)[C@H](O)[C@@H](O)[C@@H]1O,-17%,.,.,-2%,.
COc1ccc(-c2nc(SCC(=O)Nc3ccc4c(c3)OCO4)c(-c3ccc(OC)cc3)[nH]2)cc1,-27%,.,.,-19%,.
CC1CCCC(C)N1CC(O)COC1CCC(C(C)(C)C)CC1 (configuration not stated),21µM*,-28%,0,23µM*,-17%
Cc1ccccc1OCC(=O)Nc1ccc2nc(SCC(=O)N3CCOCC3)sc2c1,5.8µM*,.,.,?,.
CCCCNC(=O)c1ccccc1SCC(=O)NC1CCCCCCC1,-1%,-1%,14,-24%,3%
Cc1ccc(-n2c(C)cc(/C=C(\C#N)C(=O)Nc3ccc(C)c(C)c3)c2C)cc1,?,.,.,-28%,.
O=c1c2cc([N+](=O)[O-])ccc2nc(CN2CCN(c3ccccn3)CC2)n1-c1ccccc1F,15µM*,5%,32,?,11%
SMILES,TDP1 cell noCPT,HT1080 IDH1KD tx,IL1B secr inh,DT40 TDP1 CPT,HT1080-NT tox
COc1cc(NC(=O)CC2C(=O)N(c3ccccc3)C(=O)N2Cc2ccc(F)cc2)cc(OC)c1 (configuration not stated),15µM*,.,.,13µM*,.
C/C(Cn1cnc([N+](=O)[O-])n1)=N\NC(=O)c1ccccc1O,2%,2%,-14,5%,-11%
COc1ccc(CNC(=O)CN(C(=O)c2snc(C(N)=O)c2N)c2ccccc2F)cc1,-20%,-8%,?,-14%,-9%
Cc1ccc(Cl)c(NC(=O)CSc2cccc[n+]2[O-])c1Cl,-3%,5%,-8,-2%,8%
O=C(Nc1ccc(Cl)cc1)Nc1nnc(CSCc2ccc(Cl)cc2)s1,4.1µM*,-11%,-61*,2.6µM*,0%
CC(=O)c1ccc(S(=O)(=O)N2CCN(c3ccccc3F)CC2)cc1,-30%,2%,-1,-27%,-2%
CCSc1nnc(NC(=O)CSc2nccn2-c2cccc(C)c2)s1,-5%,3%,3,1%,3%
Cc1ccc(-c2ccc(/C=N/N3C(=O)C4C5C=CC(CC5)C4C3=O)o2)c([N+](=O)[O-])c1 (configuration not stated),?,10%,-24,18µM*,-21%
CCc1ccc(-c2nc(CSCC(=O)NCc3ccccc3OC)c(C)o2)cc1,16µM*,.,.,21µM*,.
COc1ccc(CNC(=O)c2ccc(-c3ccc(F)c(F)c3)c3ccoc23)cc1OC,15µM*,-25%,-12,21µM*,-24%
CCNC(=O)c1ccc(NS(=O)(=O)c2ccc3[nH]c(=O)[nH]c3c2)cc1,21%,8%,27,0%,14%
Cc1onc(-c2c(F)cccc2Cl)c1C(=O)OCC(=O)NCc1ccccc1,?,0%,-25,?,10%
CCC(=O)OC1(C(C)=O)CCC2C3CCC4=CC(=O)CCC4(C)C3CCC21C (configuration not stated),23µM*,-23%,-26,-98%,-13%
CCCC(c1nnnn1Cc1ccc(OC)cc1)N1CCN(c2ccccc2)CC1 (configuration not stated),23µM*,-5%,4,?,0%
COc1ccc([C@@H](C)NC(=O)c2ccc3oc(C(C)C)nc3c2)cc1,16µM*,17%,9,?,5%
COc1cc(OC)c(NC(=O)Cn2c(SCc3ccccc3F)nc3cccnc32)cc1Cl,-4%,.,.,-1%,.
C=Cc1ccc(CSc2nc(-c3ccc(C)cc3)nc3c2Cc2c(CO)cnc(C)c2O3)cc1,16µM*,.,.,15µM*,.
O=C(Nc1ccc(Cl)cc1)NN1CCCCCC1,-18%,-10%,-16,3%,-3%
